From PubChem BioAssay (NCI)
The panel holds about 83,000 compounds, 20% with a hit somewhere; the sample as a whole holds those more often.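 Interpretation: 100, growth as untreated; towards 0, rising growth inhibition; 0, no net growth; 0 to -100, cell death. Compounds scoring below 10 were considered active.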 Unmarked numbers belong to inactive results. Activity calls are given as the source filed them.

Tests used:
Assay in all cases: NCI-60 one-dose screen, 48 h (100 = growth as untreated, 0 = no growth, -100 = all killed)
Details in all cases: 10 µM unless noted
[1] = system: SR leukemia
[2] = system: RPMI-8226 leukemia
[3] = system: OVCAR-8 ovarian
[4] = system: OVCAR-5 ovarian
[5] = system: OVCAR-4 ovarian
[6] = system: SK-OV-3 ovarian
[7] = system: IGROV1 ovarian
[8] = system: OVCAR-3 ovarian
[9] = system: HS 578T breast
[10] = system: NCI/ADR-RES ovarian

CC(C)(C)[Si](C)(C)OC1[C@@H](O[Si](C)(C)C(C)(C)C)[C@@H](CNC(=O)NC(=O)NC(=O)CI)O[C@H]1n1cnc2c(NC(=O)Nc3ccccc3)ncnc21 (stereo not given in full)
growth [1]: 2.35% (active)
growth [2]: 35.2%
growth [3]: -9.33% (active)
growth [4]: 67.3%
growth [5]: 42.9%
growth [6]: 92.6%
growth [7]: -65.4% (active)
growth [8]: -63.5% (active)
growth [9]: 67.4%
growth [10]: 4.72% (active)

O=S1(=O)NCCCN1CCNc1nccc(-c2c(-c3cccc(O)c3)nc3sccn23)n1
growth [1]: 23.2%
growth [2]: 107%
growth [3]: 83%
growth [4]: 108%
growth [5]: 85.4%
growth [6]: 43.6%
growth [7]: 56.7%
growth [8]: 73.3%
growth [9]: 70.4%
growth [10]: 116%

S=C(S)Oc1cccc2cccnc12
growth [1]: 87.7%
growth [2]: 106%
growth [3]: 108%
growth [4]: 108%
growth [5]: 92.2%
growth [6]: 100%
growth [7]: 86.1%
growth [8]: 120%
growth [9]: 96.2%
growth [10]: 106%

CCN1C(=O)/C(=C/N2N=C(c3ccc(Cl)cc3)CC2c2ccc(OC)cc2)SC1=S (stereo not given)
growth [1]: 84.2%
growth [2]: 101%
growth [3]: 93.1%
growth [4]: 101%
growth [5]: 84.4%
growth [6]: 87.4%
growth [7]: 84.3%
growth [8]: 104%
growth [9]: 95.2%
growth [10]: 96.8%

COc1cnc2c(c1)C(=O)c1c-2n(CCCNC(C)C)c(=O)c2cc(Cl)ccc12
growth [1]: -52.1% (active)
growth [2]: -59% (active)
growth [3]: -41.6% (active)
growth [4]: -56.1% (active)
growth [5]: -77% (active)
growth [6]: -5.05% (active)
growth [7]: -57% (active)
growth [8]: -78.3% (active)
growth [9]: 58.1%
growth [10]: -9.91% (active)

CN(C)c1ccc(C2(Cl)c3ccccc3N(C)c3ccccc32)cc1
growth [1]: 25.4%
growth [2]: 21.1%
growth [3]: 7.94% (active)
growth [4]: 91.7%
growth [5]: 59.5%
growth [6]: 77.6%
growth [7]: 46.5%
growth [8]: 35.8%
growth [9]: 71.7%
growth [10]: 94.6%

CCn1c(Cc2ccccc2Nc2c(Cl)cccc2Cl)nnc1SCC(=O)Nc1cccc(OC)c1
growth [1]: 87.1%
growth [2]: 63.2%
growth [3]: 89.8%
growth [4]: 82.9%
growth [5]: 78.7%
growth [6]: 85.4%
growth [7]: 67%
growth [8]: 96%
growth [9]: 72%
growth [10]: 86.1%

O=C(Nc1cccc(N=Cc2c(O)ccc3ccccc23)c1)c1ccccc1
growth [1]: 101%
growth [2]: 94.6%
growth [3]: 93%
growth [4]: 108%
growth [5]: 88.1%
growth [6]: 90.4%
growth [7]: 101%
growth [8]: 103%
growth [9]: 97.4%
growth [10]: 103%

Cc1cc2nc(CN)[nH]c2cc1C
growth [1]: 97.2%
growth [2]: 96.5%
growth [3]: 106%
growth [4]: 112%
growth [5]: 112%
growth [6]: 104%
growth [7]: 111%
growth [8]: 100%
growth [9]: 114%
growth [10]: 112%

CCN1C(=O)C(C)C=C(C)C=C1C (stereo not given)
growth [1]: 110%
growth [2]: 115%
growth [3]: 102%
growth [4]: 106%
growth [5]: 119%
growth [6]: 106%
growth [7]: 106%
growth [8]: 92.6%
growth [9]: 102%
growth [10]: 119%

O=C1/C(=C/c2ccccc2)SC(=Nc2ccccc2)N1Nc1ccccc1
growth [1]: -20.1% (active)
growth [2]: -37.4% (active)
growth [3]: 24.5%
growth [4]: 22.3%
growth [5]: 8.26% (active)
growth [6]: 10.5%
growth [7]: 22.7%
growth [8]: -5.68% (active)
growth [9]: 35.1%
growth [10]: 8.98% (active)

COc1ccc(C(=O)OC2C(OC3C(O)COC(O[C@H]4C[C@H]5[C@@H]6CC=C7C[C@@H](O)CC[C@]7(C)[C@H]6CC[C@]5(C)[C@H]4[C@H](C)C(=O)CCC(C)C)C3OC(C)=O)OCC(O)C2O)cc1 (stereo not given in full)
growth [1]: -8.55% (active)
growth [2]: -29.1% (active)
growth [3]: 19.3%
growth [4]: 21.6%
growth [5]: 52.1%
growth [6]: -44.1% (active)
growth [7]: 28.3%
growth [8]: 53.4%
growth [9]: -29.3% (active)
growth [10]: 60.1%

CC(C)C/C=C/C=C/C(=O)N[C@@H](CC(N)=O)C(=O)N[C@@H]1C(=O)N[C@H](c2ccc(O)cc2)C(=O)N[C@H](CCCN)C(=O)N[C@H]([C@@H](C)O)C(=O)N[C@H](c2ccc(O)cc2)C(=O)N[C@H](c2ccc(O)cc2)C(=O)N[C@H]([C@H](C)O)C(=O)N[C@H](Cc2ccccc2)C(=O)N[C@H](CCCN)C(=O)N[C@H](c2ccc(O[C@H]3O[C@@H](CO)[C@@H](O)[C@@H](O)[C@H]3O[C@@H]3O[C@H](CO)[C@H](O)[C@H](O)[C@@H]3O)cc2)C(=O)N[C@H]([C@H](C)O)C(=O)N[C@H](c2ccc(O)cc2)C(=O)NCC(=O)N[C@H](CC(C)C)C(=O)N[C@H](C)C(=O)N[C@H](c2ccc(O)c(Cl)c2)C(=O)O[C@@H]1C(N)=O
growth [1]: 33.1%
growth [2]: 109%
growth [3]: 63.9%
growth [4]: 36.2%
growth [5]: 117%
growth [6]: 87.4%
growth [7]: 96.6%
growth [8]: 117%
growth [9]: 67.3%
growth [10]: 96.9%

O=C1SCN(Cc2ccccc2)CN1Cc1ccccc1
growth [1]: 8.82% (active)
growth [2]: 43.7%
growth [3]: 90.7%
growth [4]: 105%
growth [5]: 109%
growth [6]: 107%
growth [7]: 97.2%
growth [8]: 105%
growth [9]: 95.5%
growth [10]: 100%

CC(C)CCSc1nc(-c2ccc(F)cc2)c(C#N)c(N2CCN(C)CC2)n1
growth [1]: 67.5%
growth [2]: 80%
growth [3]: 83.2%
growth [4]: 91.3%
growth [5]: 96.7%
growth [6]: 87%
growth [7]: 95.2%
growth [8]: 93.9%
growth [9]: 79.1%
growth [10]: 87.2%

COc1ccc(-c2cc(C(=O)Nc3ccc(C)cc3)nc3[nH]c(=O)sc23)cc1
growth [1]: 76.8%
growth [2]: 47.2%
growth [3]: 77.1%
growth [4]: 100%
growth [5]: 71.7%
growth [6]: 68.4%
growth [7]: 70.3%
growth [8]: 80.1%
growth [9]: 74.1%
growth [10]: 78.3%

CCN(CC)Cc1cc(Nc2ccnc3ccc(OC)cc23)ccc1O
growth [1]: 7.65% (active)
growth [2]: 48.5%
growth [3]: 28.4%
growth [4]: 55%
growth [5]: 55.3%
growth [6]: 73.6%
growth [7]: 23.8%
growth [8]: 50.8%
growth [9]: 77.2%
growth [10]: 35.8%

COc1cccc(C2C(C#N)=C(N)Oc3cc4c(cc32)OCO4)c1 (stereo not given)
growth [1]: 17.8%
growth [2]: 23.8%
growth [3]: 24.9%
growth [4]: 31.1%
growth [5]: 40.5%
growth [6]: 0.748% (active)
growth [7]: 21.6%
growth [8]: -38.6% (active)
growth [9]: 27.8%
growth [10]: 5.77% (active)

O=C(CC(=O)C(F)(F)C(F)(F)C(F)(F)F)c1cc2ccccc2o1
growth [1]: 101%
growth [2]: 109%
growth [3]: 102%
growth [4]: 103%
growth [5]: 98.6%
growth [6]: 105%
growth [7]: 110%
growth [8]: 106%
growth [9]: 103%
growth [10]: 102%

COc1ccc(C2=NNC(c3ccc(Oc4nc5c(c(=O)n(C)c(=O)n5C)n4C)c(OC)c3)C2)cc1 (stereo not given)
growth [1]: 62.7%
growth [2]: 80.4%
growth [3]: 94.4%
growth [4]: 102%
growth [5]: 98.1%
growth [6]: 117%
growth [7]: 105%
growth [8]: 108%
growth [9]: 89.4%
growth [10]: 87.2%

O=C(N/N=C\c1cc(Br)ccc1O)c1ccncc1
growth [1]: 14.2%
growth [2]: 36.9%
growth [3]: 27.5%
growth [4]: 54.8%
growth [5]: 36.8%
growth [6]: 38.3%
growth [7]: 25.2%
growth [8]: 25.1%
growth [9]: 76.5%
growth [10]: 12.4%

CCN(CCC#N)c1ccccc1
growth [1]: 96.4%
growth [2]: 98%
growth [3]: 103%
growth [4]: 102%
growth [5]: 100%
growth [6]: 114%
growth [7]: 115%
growth [8]: 113%
growth [9]: 91.8%
growth [10]: 105%

COc1cc(C2CC(c3ccc(Cl)cc3)=NN2C(C)=O)ccc1Oc1nc2c(c(=O)n(C)c(=O)n2C)n1C (stereo not given)
growth [1]: 78.5%
growth [2]: 72.1%
growth [3]: 92.2%
growth [4]: 108%
growth [5]: 67.9%
growth [6]: 112%
growth [7]: 82.3%
growth [8]: 102%
growth [9]: 80.5%
growth [10]: 61.6%

CCOC(=O)N1C2CCC(C2)N1C(=O)OCC
growth [1]: 101%
growth [2]: 101%
growth [3]: 101%
growth [4]: 100%
growth [5]: 95.3%
growth [6]: 104%
growth [7]: 108%
growth [8]: 113%
growth [9]: 111%
growth [10]: 108%

O=C(CCl)Nc1cc(O)c2c(c1)C(=O)c1cccc(O)c1C2=O
growth [1]: -35.5% (active)
growth [2]: -53.8% (active)
growth [3]: -49.5% (active)
growth [4]: -40% (active)
growth [5]: -1.37% (active)
growth [6]: 17.1%
growth [7]: -55.6% (active)
growth [8]: -100% (active)
growth [9]: 11.4%
growth [10]: 19.1%

O=C(/C=C/c1ccccc1)c1c[nH]c2ccccc2c1=O
growth [1]: 10.8%
growth [2]: -15.9% (active)
growth [3]: -13.3% (active)
growth [4]: 3.5% (active)
growth [5]: 42.1%
growth [6]: 11.6%
growth [7]: -11.5% (active)
growth [8]: -60.9% (active)
growth [9]: -18.8% (active)
growth [10]: 0.29% (active)
